Results: PubChem BioAssay (Tox21)
Records with an inconclusive call do not appear. Where a call stands in place of a potency, no number is given. Activity calls are given as the source filed them. Calls come from the whole dose curve; as a rule, active = well fitted cell-killing curve with a large enough effect in the repeat runs; inconclusive = weak or mixed curves, or effect the other way; inactive = flat fitted curve, though single readings scatter.

Assay: qHTS assay to identify small molecule antagonists of the androgen receptor (AR) signaling pathway using the MDA cell line in the presence of 0.5 nM R1881 - cell viability counter screen (AID 1259242); note: nearly all actives have a fitted effect of over 45% in size
Settings: MDA-kb2 viability, CellTiter-Fluor protease fluorescence, 16 h; series mostly up to 92.4 µM
Text: U.S. Tox21 Program National Center for Advancing Translational Sciences [NCATS] NIH Chemical Genomics Center [NCGC] U.S. Environmental Protection Agency [EPA] National Institutes of Environmental Health Sciences [NIEHS] National Toxicology Program [NTP] U.S. Food and Drug Administration [FDA] Tox21 Assay Overview: Androgen receptor (AR) is an important member of the nuclear receptor family. Its signaling plays a critical role in AR-dependent prostate cancer and other androgen related diseases. Considerable attention has been given in the past decades to develop methods to study and screen for the environmental chemicals that have the potential to interfere with metabolic homeostasis, reproduction, developmental and behavioral functions. Therefore AR binding assay for screening androgen antagonists can be used to identify potential endocrine disruptors. MDA-kb2 cells (from ATCC, deposited by Wilson et al.) were used to screen for AR inhibitors against Tox21 compound libraries. These cells are human breast carcinoma cells that were stably transfected with a luciferase reporter gene under control of the MMTV promoter that contains response elements for both androgen receptor (AR) and glucocorticoid receptor (GR). The current screening for identification of AR inhibitors against Tox21 libraries used lower concentration of (0.5 nM) R1881 as a stimulator. The cytotoxicity of the Tox21 compound libraries against MDA-kb2 cell line was tested by measuring live-cell protease activity using CellTiter-Fluor assay in the same wells.
Tox21 Assay Protocol Summary: MDA-kb2 cells (cells cultured without CO2) were dispensed at 3,000 cells/well in 4 uL of culture medium into white wall/solid-bottom 1536-well plates (Corning Life Sciences, Corning, NY) using a Multidrop Combi (ThermoFisher Scientific, Waltham, MA) dispenser. After the assay plates were incubated at a 37C and 0% CO2 for 5 hr, 23 nL of compounds dissolved in DMSO, positive controls or DMSO only was transferred to the assay plate by a Pintool station (Kalypsys, San Diego, CA). The transfer of compounds was followed by the addition of 1 uL of 0.5 nM (final concentration) agonist (R1881)/culture medium using a Flying Reagent Dispenser (FRD, Aurora Discovery, San Diego, CA). The plates were incubated at 37C and 0% CO2 for 16 hr. For cytotoxicity assay, 1 uL of CellTiter-Fluor reagent (Promega Corporation, Madison, WI) was added to each well using the FRD and after 30 min incubation at 37C and 0% CO2, The fluorescence intensity was measured using ViewLux plate reader (PerkinElmer, Shelton, CT).
Potency is the fitted concentration of half-maximal effect.

**Q.** With `Cc1cc(C)c(S(=O)(=O)O)cc1N=Nc1cc(S(=O)(=O)O)c2ccccc2c1O` as the compound, how does the Potency read?
**A.** 61.1 µM (active)

**Q.** For `CC(C)NCC(O)c1cc(O)cc(O)c1` (stereo not given), which Potency is on record?
**A.** inactive

**Q.** Which Potency does the source give for `CC[C@@H]1C[C@H](N(Cc2cc(C(F)(F)F)cc(C(F)(F)F)c2)C(C)=O)c2cc(C(F)(F)F)ccc2N1C(=O)OC(C)C` here?
**A.** inactive

**Q.** Which Potency does the source give for `CN1CCN(C2=Nc3ccccc3Sc3ccc(Cl)cc32)CC1` here?
**A.** inactive

**Q.** Which Potency does the source give for `CNCC[C@@H](Oc1ccccc1C)c1ccccc1` here?
**A.** inactive

**Q.** With `CC(=O)OCCc1ccccc1` as the compound, how does the Potency read?
**A.** inactive

**Q.** With `Nc1ccc(C(=O)Nc2ccccc2N)cc1` as the compound, how does the Potency read?
**A.** inactive

**Q.** Which Potency does the source give for `CCN(CC)CCNC(C(=O)OCCC(C)C)c1ccccc1` (stereo not given) here?
**A.** inactive

**Q.** With `CCCC[C@H]1CN(CC2CCOCC2)C(=O)OC12CCN(C1(C)CCN(C(=O)c3c(C)ncnc3C)CC1)CC2` as the compound, how does the Potency read?
**A.** inactive

**Q.** With `O=S1(=O)N=C(O)c2ccccc21` as the compound, how does the Potency read?
**A.** inactive

**Q.** For `CC1=CCC(C(C)C)C=C1` (stereo not given), which Potency is on record?
**A.** inactive

**Q.** For `Nc1cnn([C@@H]2O[C@H](CO)[C@@H](O)[C@H]2O)c(=O)n1`, which Potency is on record?
**A.** inactive

**Q.** With `CCCCCCCCCCCCCCCCCBr` as the compound, how does the viability change, negative = cytotoxic read?
**A.** -0.565% [at 19 µM] (inactive)

**Q.** For `CC(C)(C)c1cc(CO)cc(C(C)(C)C)c1O`, which Potency is on record?
**A.** inactive

**Q.** Which Potency does the source give for `CC[C@H](C)[C@H](N)C(=O)O` here?
**A.** inactive

**Q.** With `c1ccc(-c2nc[nH]c2-c2ccccc2)cc1` as the compound, how does the Potency read?
**A.** inactive

**Q.** Which Potency does the source give for `CC(=O)/C(C)=C/C1C(C)=CCCC1(C)C` (stereo not given) here?
**A.** inactive

**Q.** Which Potency does the source give for `Oc1ccc(C(O)CNCCCCCCNCC(O)c2ccc(O)c(O)c2)cc1O` (stereo not given) here?
**A.** inactive

**Q.** For `c1ccc(OCc2ccc(CCCN3CCOCC3)cc2)cc1`, which Potency is on record?
**A.** inactive

**Q.** Which Potency does the source give for `CC(C)(Oc1ccc(Cl)cc1)C(=O)OCCCOC(=O)C(C)(C)Oc1ccc(Cl)cc1` here?
**A.** inactive

**Q.** For `CCCCC(CC)COCCCN` (stereo not given), which Potency is on record?
**A.** inactive

**Q.** Which Potency does the source give for `CC(=O)O[C@@H]1C(=O)O[C@@H]2[C@H]1OC(=O)[C@@H]2OC(C)=O` here?
**A.** inactive

**Q.** For `N[C@H]1C(O)O[C@H](CO)[C@H](O)[C@@H]1O` (stereo not given in full), which Potency is on record?
**A.** inactive

**Q.** For `CCN(CC)CCc1nc(-c2ccccc2)no1`, which Potency is on record?
**A.** inactive

**Q.** For `Cl/C(=C\n1cncn1)c1ccc(Cl)cc1Cl`, which Potency is on record?
**A.** inactive

**Q.** With `CCCCOC(=O)c1ccccc1C(=O)OCC(CC)CCCC` (stereo not given) as the compound, how does the Potency read?
**A.** inactive

**Q.** Which Potency does the source give for `C=C(C)C(=O)OCCOc1ccccc1` here?
**A.** inactive

**Q.** Which Potency does the source give for `Cc1cccc(OCCOc2cccc(C)c2)c1` here?
**A.** inactive

**Q.** For `N#Cc1c(F)cccc1F`, which Potency is on record?
**A.** inactive

**Q.** With `C=C(C)C(=O)OCCN(C)C` as the compound, how does the Potency read?
**A.** inactive

**Q.** With `COCCO` as the compound, how does the Potency read?
**A.** inactive

**Q.** With `CC(C)(C)C(=O)OCOP(=O)(COCCn1cnc2c(N)ncnc21)OCOC(=O)C(C)(C)C` as the compound, how does the Potency read?
**A.** inactive

**Q.** With `O=C(O)[C@@H]1[C@H]2C[C@H]3c4[nH]c5ccccc5c4CCN3C[C@@H]2CC[C@@H]1O` as the compound, how does the Potency read?
**A.** inactive

**Q.** For `CCCCCC/C=C/C=O`, which Potency is on record?
**A.** inactive

**Q.** Which Potency does the source give for `CC(C)(C)C1CCCCC1O` (stereo not given) here?
**A.** inactive

**Q.** For `Cc1cccc(C(C)(C)C)c1O`, which Potency is on record?
**A.** inactive

**Q.** For `NCCCOCCOCCOCCCN`, which Potency is on record?
**A.** inactive

**Q.** With `COC(Cc1ccccc1)OC` as the compound, how does the Potency read?
**A.** inactive

**Q.** For `CC(C)CC=O`, which Potency is on record?
**A.** inactive

**Q.** With `O=C(O)/C=C/c1cnc[nH]1` as the compound, how does the Potency read?
**A.** inactive
